Here are results for 40 compounds from PubChem BioAssay (Tox21).

Inconclusive results are not listed. Where a call stands in place of a potency, no number is given. The source made the active and inactive calls. Calls follow the shape of the dose curve; as a rule, active = well fitted cell-killing curve with a large enough effect in the repeat runs; inconclusive = weak or mixed curves, or effect the other way; inactive = no such curve, though single readings can be large or run the other way.

The assay in a line: qHTS assay to identify small molecule agonists of the farnesoid-X-receptor (FXR) signaling pathway - cell viability counter screen (AID 743218). Also: nearly all actives have a fitted effect of over 45% in size. Conditions: FXR-bla HEK293T viability, CellTiter-Glo luminescence, 16 h; series mostly up to 62.6 µM. An excerpt: U.S. Tox21 Program National Center for Advancing Translational Sciences [NCATS] NIH Chemical Genomics Center [NCGC] U.S. Environmental Protection Agency [EPA] National Institutes of Environmental Health Sciences [NIEHS] National Toxicology Program [NTP] U.S. Food and Drug Administration [FDA] Tox21 Assay Overview: The farnesoid-X-receptor (FXR), a nuclear hormone receptor, is highly expressed in liver, intestine, kidney and adrenal cortex. Natural ligands of FXR are the bile acids (Cholic acid, Chenodeoxy cholic acid etc). FXR is an important regulator of diverse metabolic pathways, including the bile acid homeostasis, lipid and glucose metabolisms. FXR regulates the expression of target genes by binding either as a monomer or as a heterodimer with the retinoid X receptor (RXR). Numerous studies have reported that FXR exerts protective function during cholestasis, diabetes, liver regeneration, and cancer. To identify compounds that activate FXR signaling, GeneBLAzer FXR-UAS-bla HEK 293T cell line (Invitrogen, Carlsbad, CA) containing a beta-lactamase reporter gene under the control of a UAS response element was used to screen the Tox21 10K compound library. The cytotoxicity of the Tox21 compound library against the FXR-bla cell line was tested in parallel by measuring the cell viability using CellTiter-Glo assay in the same wells.
Tox21 Assay Protocol Summary: FXR-bla cells were dispensed at 5000 cells/5uL/well in 1536-well black wall/clear bottom plates using a Multidrop Combi (Thermo Fisher Scientific, Waltham, MA) dispenser. After the assay plates were incubated at 37 C and 5% CO2 for 5 h, 23 nL of compounds dissolved in DMSO, positive controls or DMSO only was transferred to the assay plate by a Pintool station (Kalypsys, San Diego, CA). The assay plates were incubated at 37C for 16 h. After 1 uL of LiveBLAzerTM B/G FRET substrate was added using a Bioraptr Flying Reagent Dispenser (FRD) workstation (Beckman Coulter, Indianapolis, IN), the plates were incubated at room temperature for 2 h, and fluorescence intensity was measured by an Envision plate reader (PerkinElmer, Shelton, CT). For cell viability readout that measures cytotoxicity, 4uL/well of CellTiter-Glo reagent was added into the assay plates using a Bioraptr FRD. After 30 min incubation at room temperature, the luminescence intensity in the plates was measured using a ViewLux plate reader (PerkinElmer).
For orientation: qHTS replaces the single test concentration by a dilution series.
In the case of `Nc1nc(=O)n([C@@H]2O[C@H](CO)[C@@H](O)[C@@H]2F)cc1I`, the Potency entry was “inactive”.

For the compound `Cc1cccc(NC(=S)N(C)C)c1`, the Potency entry is “inactive”.

For `O=S1(=O)CCCC1`, the Potency result was “inactive”.

`CN[C@@H]1[C@H](O)[C@H](NC)[C@H]2O[C@@]3(O)C(=O)C[C@@H](C)O[C@H]3O[C@@H]2[C@H]1O`: the Potency result is “inactive”.

As to `CCOC(=O)CC#N`, the Potency entry is “inactive”.

Take `CC(C)(C)NCCO`: the Potency result was “inactive”.

Consider `CC(C)(CO)[C@@H](O)C(=O)NCCCO`, for which the Potency result is “inactive”.

For `O=C(COCCOCCOCC(=O)Nc1c(I)cc(I)c(C(=O)O)c1I)Nc1c(I)cc(I)c(C(=O)O)c1I`, the Potency result was “inactive”.

Consider `CNC(=O)C(c1ccccc1)c1ccccc1`, for which the Potency result was “inactive”.

For `CCCOC(=O)CCCCC(=O)OCCC`, the Potency result was “inactive”.

As for `CC(C)CCO`, the Potency entry is “inactive”.

In the case of `COC(/C=C(\C)CCC=C(C)C)OC`, the Potency result is “inactive”.

Consider `CCCCCCCCC(=O)OCC`, for which the Potency entry was “inactive”.

Regarding `CCN(CCO)c1cccc(C)c1`, the Potency result is “inactive”.

As to `C/C=C(\C)C(=O)OCC/C=C\CC`, the Potency result is “inactive”.

Take `C[C@H](CCC(=O)O)[C@H]1CC[C@H]2[C@@H]3[C@H](O)C[C@@H]4C[C@H](O)CC[C@]4(C)[C@H]3C[C@H](O)[C@]12C`: the Potency entry is “inactive”.

Turning to `c1ccc(CNc2ncnc3nc[nH]c23)cc1`, the Potency entry is “inactive”.

Consider `Nc1ccc(S(=O)(=O)NC(=O)c2ccccc2)cc1`, for which the Potency entry is “inactive”.

On to `C=CCOc1cc(Cl)ccc1C(=O)NCCN(CC)CC`, for which the Potency result was “inactive”.

For the compound `O=S(=O)(O)SSS(=O)(=O)O`, the Potency result is “inactive”.

In the case of `SCCSCCS`, the Potency entry is “inactive”.

For the compound `CO[Si](CCCS)(OC)OC`, the Potency entry is “inactive”.

As for `COc1ccc(N=Nc2cc(C)c(N=Nc3ccc(S(=O)(=O)O)cc3)cc2OC)cc1`, the Potency entry was “inactive”.

On to `O=C1CC[C@H](C(=O)N2CCCCC2)N1`, for which the Potency entry is “inactive”.

As for `CC(=O)OC(C)(C)Cc1ccccc1`, the Potency result was “inactive”.

With `CCCCOC(=O)[C@@H](C)Oc1ccc(Oc2ccc(C(F)(F)F)cn2)cc1`, the Potency result was “inactive”.

Regarding `FC(F)(F)c1ccc(Cl)cc1Cl`, the Potency result was “inactive”.

As to `CC(C)(c1ccc(Oc2ccc3c(c2)C(=O)OC3=O)cc1)c1ccc(Oc2ccc3c(c2)C(=O)OC3=O)cc1`, the Potency result is “inactive”.

As for `Cc1ccccc1OCC1CO1` (stereo not given), the Potency result was “inactive”.

As to `Nc1cc(S(=O)(=O)O)ccc1S(=O)(=O)O`, the Potency entry was “inactive”.

`C1=C\CC/C=C\CC/1`: the Potency result was “inactive”.

For the compound `COc1cc2c(Nc3ccc(Br)cc3F)ncnc2cc1OCC1CCN(C)CC1`, the Potency result was “inactive”.

Turning to `C=CCOCC(O)CCl` (stereo not given), the Potency entry was “inactive”.

For `CO/N=C(/C(=O)N[C@@H]1C(=O)N2C(C(=O)O)=C(Cn3nnc(C)n3)CS[C@H]12)c1csc(N)n1`, the Potency entry is “inactive”.

As to `COCCOCCOCCOC`, the Potency result was “inactive”.

In the case of `CCCCCCCCCCCCC1CO1` (stereo not given), the Potency entry was “inactive”.

Consider `CCCCCCCCCCCCOC(C)=O`, for which the Potency entry is “inactive”.

As to `C[C@H]1O[C@H](O[C@H]2[C@H](O)[C@@H](O)[C@@H](O[C@H]3[C@H](O)[C@@H](O)[C@H](O)O[C@@H]3CO)O[C@@H]2CO)[C@H](O)[C@@H](O)[C@@H]1N[C@H]1C=C(CO)[C@@H](O)[C@H](O)[C@H]1O`, the Potency result was “inactive”.

On to `CC1=NN(c2ccc(S(=O)(=O)O)cc2)C(=O)C1N=Nc1ccccc1` (stereo not given), for which the Potency entry is “inactive”.

In the case of `O=c1cc(O)c(Cl)c[nH]1`, the Potency entry was “inactive”.
